# Of roughly 7,900 targets only a part is listed; those with a hit were picked by preference. About 0.6% of all pairs of compound and target were hits. Values without a mark were called inactive.
# Legend:
# Assay in all cases: log2 fold change, soluble protein after heating vs DMSO (PISA); higher = thermal stabilisation; K562 cells, 10 uM, 30 min; active = over 0.2 and 3.5 SD of the protein, either way, in both replicates (recomputed)
# [1] = compound: CS(=O)(=O)c1ccc(-c2cnc(N)c(C(=O)Nc3ccccc3)n2)cc1
# Method in brief: (§1)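 K562 cells at 2×10^6 cells/mL were given 10 μM compound for 30 min. Aliquots then went through 3 min of heating across 48°C-58°C, were pooled, and were extracted in PBS with 0.5% NP-40 at 4°C, and the supernatant after 21,000xg for 90 min was quantified by TMTpro 16plex LC-MS/MS with channel sums equalised. Thermal stability relative to control samples, from duplicates, is given as log2 fold change.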
# crizotinib = compound: C[C@@H](Oc1cc(-c2cnn(C3CCNCC3)c2)cnc1N)c1c(Cl)ccc(F)c1Cl [crizotinib]
# Method in brief: as §1
# [2] = compound: C[C@@H]1COCCN1C2=NC(=NC(=C2)C3(CC3)S(=O)(=O)C)C4=C5C=CNC5=CC=C4
# Method in brief: as §1
# [3] = compound: C[C@H](C1=CC=C(C=C1)C(=O)NC2=C3C=CNC3=NC=C2)N
# Method in brief: as §1
# duvelisib = compound: C[C@H](Nc1ncnc2nc[nH]c12)c1cc2cccc(Cl)c2c(=O)n1-c1ccccc1 [duvelisib]
# Method in brief: as §1
# gandotinib = compound: Cc1cc(Nc2cc(CN3CCOCC3)c3nc(C)c(Cc4ccc(Cl)cc4F)n3n2)n[nH]1 [gandotinib]
# Method in brief: as §1
# tozasertib = compound: Cc1cc(Nc2cc(N3CCN(C)CC3)nc(Sc3ccc(NC(=O)C4CC4)cc3)n2)n[nH]1 [tozasertib]
# Method in brief: as §1
# [4] = compound: Cc1cc(SCc2sc(-c3ccc(C(F)(F)F)cc3)nc2C)ccc1OCC(=O)O
# Method in brief: as §1
# doramapimod = compound: Cc1ccc(-n2nc(C(C)(C)C)cc2NC(=O)Nc2ccc(OCCN3CCOCC3)c3ccccc23)cc1 [doramapimod]
# Method in brief: as §1
# ispinesib = compound: Cc1ccc(C(=O)N(CCCN)[C@@H](c2nc3cc(Cl)ccc3c(=O)n2Cc2ccccc2)C(C)C)cc1 [ispinesib]
# Method in brief: as §1
# Chain of UniProt Q9UEU0 (Q9UEU0 whole entry, looked up): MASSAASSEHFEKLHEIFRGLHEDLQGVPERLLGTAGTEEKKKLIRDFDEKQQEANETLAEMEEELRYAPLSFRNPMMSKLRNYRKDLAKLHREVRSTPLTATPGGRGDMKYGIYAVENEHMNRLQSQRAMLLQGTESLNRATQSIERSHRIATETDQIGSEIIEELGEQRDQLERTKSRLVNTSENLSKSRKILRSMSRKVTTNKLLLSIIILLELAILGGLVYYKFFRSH
# Chain of UniProt A3KMH1 (A3KMH1 whole entry, looked up): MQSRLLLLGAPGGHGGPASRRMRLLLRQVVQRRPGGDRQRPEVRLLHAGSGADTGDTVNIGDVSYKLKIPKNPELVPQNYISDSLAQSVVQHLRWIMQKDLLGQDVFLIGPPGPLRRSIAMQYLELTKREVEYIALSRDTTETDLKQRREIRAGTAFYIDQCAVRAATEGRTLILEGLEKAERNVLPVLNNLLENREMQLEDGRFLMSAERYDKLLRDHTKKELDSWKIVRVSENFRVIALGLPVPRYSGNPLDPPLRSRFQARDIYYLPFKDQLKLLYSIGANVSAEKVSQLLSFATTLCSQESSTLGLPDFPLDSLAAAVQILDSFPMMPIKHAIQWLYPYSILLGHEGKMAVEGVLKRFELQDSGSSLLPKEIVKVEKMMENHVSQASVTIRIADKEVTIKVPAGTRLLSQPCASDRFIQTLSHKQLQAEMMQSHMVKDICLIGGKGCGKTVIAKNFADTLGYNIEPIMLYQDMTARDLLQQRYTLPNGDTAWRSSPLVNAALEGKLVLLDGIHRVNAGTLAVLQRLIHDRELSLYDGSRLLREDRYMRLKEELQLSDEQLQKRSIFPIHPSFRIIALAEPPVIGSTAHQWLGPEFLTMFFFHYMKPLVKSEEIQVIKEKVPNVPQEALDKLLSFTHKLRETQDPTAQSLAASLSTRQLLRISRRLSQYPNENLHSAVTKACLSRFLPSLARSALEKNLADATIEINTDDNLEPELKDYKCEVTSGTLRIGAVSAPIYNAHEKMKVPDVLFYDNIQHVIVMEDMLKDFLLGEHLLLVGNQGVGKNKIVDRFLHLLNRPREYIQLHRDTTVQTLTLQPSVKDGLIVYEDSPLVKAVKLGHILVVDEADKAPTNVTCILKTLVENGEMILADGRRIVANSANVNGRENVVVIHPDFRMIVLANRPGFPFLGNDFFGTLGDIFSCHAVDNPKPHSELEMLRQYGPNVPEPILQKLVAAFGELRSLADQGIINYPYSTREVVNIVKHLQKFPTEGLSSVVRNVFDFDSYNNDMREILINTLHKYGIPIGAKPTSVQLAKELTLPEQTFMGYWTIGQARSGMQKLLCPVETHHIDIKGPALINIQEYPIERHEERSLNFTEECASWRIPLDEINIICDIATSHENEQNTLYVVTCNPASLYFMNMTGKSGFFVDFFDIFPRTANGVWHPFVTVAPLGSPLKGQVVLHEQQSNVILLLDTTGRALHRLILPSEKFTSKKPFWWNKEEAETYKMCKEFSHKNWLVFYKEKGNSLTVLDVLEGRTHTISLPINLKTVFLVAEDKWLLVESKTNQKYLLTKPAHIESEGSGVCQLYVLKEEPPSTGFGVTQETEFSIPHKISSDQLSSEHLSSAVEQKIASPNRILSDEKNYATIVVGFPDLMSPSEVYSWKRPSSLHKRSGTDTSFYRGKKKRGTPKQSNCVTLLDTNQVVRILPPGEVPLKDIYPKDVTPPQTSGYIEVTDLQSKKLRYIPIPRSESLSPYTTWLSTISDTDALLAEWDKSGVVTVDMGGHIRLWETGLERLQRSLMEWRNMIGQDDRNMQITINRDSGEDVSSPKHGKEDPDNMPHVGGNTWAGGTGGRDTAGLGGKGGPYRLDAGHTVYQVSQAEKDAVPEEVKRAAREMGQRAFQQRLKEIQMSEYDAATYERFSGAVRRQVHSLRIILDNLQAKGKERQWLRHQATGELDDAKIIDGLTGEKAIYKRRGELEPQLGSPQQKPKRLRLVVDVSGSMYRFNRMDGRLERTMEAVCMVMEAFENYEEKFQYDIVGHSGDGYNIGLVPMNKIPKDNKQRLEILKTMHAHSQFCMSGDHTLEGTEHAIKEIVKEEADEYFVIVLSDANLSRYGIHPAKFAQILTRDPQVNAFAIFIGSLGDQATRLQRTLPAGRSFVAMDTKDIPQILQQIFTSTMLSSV
# Chain of UniProt Q96AX1 (Q96AX1 whole entry, looked up): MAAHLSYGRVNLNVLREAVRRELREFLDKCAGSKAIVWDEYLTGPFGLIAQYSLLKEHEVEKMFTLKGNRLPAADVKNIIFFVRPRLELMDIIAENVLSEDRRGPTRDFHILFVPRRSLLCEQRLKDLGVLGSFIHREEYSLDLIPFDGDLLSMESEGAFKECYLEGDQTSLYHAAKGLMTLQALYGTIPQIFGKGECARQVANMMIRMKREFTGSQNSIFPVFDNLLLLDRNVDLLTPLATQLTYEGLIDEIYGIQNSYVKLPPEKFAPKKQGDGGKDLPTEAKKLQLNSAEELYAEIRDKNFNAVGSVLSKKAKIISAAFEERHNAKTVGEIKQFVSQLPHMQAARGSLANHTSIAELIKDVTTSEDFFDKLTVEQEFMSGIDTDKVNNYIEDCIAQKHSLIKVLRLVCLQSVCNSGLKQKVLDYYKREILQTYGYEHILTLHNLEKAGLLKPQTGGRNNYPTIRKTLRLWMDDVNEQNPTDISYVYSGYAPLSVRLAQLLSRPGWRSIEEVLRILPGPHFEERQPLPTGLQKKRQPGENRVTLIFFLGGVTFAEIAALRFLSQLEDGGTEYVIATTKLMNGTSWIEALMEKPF
# Chain of UniProt O60784 (O60784 whole entry, looked up): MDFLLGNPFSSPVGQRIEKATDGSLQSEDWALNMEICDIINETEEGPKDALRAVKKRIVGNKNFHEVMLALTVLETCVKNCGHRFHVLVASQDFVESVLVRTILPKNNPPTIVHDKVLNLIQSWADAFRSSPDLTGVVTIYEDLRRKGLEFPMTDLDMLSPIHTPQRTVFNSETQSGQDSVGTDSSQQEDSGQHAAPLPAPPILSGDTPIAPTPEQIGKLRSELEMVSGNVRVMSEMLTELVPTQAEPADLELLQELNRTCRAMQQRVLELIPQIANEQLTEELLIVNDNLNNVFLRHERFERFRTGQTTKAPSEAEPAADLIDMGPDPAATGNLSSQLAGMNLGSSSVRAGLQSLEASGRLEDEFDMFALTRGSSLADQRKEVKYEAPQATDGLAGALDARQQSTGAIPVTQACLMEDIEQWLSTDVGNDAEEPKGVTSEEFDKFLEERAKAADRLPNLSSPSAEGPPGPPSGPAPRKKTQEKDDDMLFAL
# Chain of UniProt Q7L0Y3 (Q7L0Y3 whole entry, looked up): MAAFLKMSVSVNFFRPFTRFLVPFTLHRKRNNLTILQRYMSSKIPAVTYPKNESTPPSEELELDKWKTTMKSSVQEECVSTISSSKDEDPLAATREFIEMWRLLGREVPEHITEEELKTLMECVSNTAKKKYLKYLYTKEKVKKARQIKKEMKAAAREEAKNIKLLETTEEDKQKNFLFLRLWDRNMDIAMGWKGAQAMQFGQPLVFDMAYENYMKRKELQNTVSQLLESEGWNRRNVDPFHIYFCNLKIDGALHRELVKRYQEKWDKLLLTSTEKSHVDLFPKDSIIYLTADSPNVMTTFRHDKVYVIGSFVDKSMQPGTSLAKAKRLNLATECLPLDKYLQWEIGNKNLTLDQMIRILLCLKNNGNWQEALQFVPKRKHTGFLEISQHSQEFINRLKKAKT
# Chain of UniProt Q8NCE0 (Q8NCE0 whole entry, looked up): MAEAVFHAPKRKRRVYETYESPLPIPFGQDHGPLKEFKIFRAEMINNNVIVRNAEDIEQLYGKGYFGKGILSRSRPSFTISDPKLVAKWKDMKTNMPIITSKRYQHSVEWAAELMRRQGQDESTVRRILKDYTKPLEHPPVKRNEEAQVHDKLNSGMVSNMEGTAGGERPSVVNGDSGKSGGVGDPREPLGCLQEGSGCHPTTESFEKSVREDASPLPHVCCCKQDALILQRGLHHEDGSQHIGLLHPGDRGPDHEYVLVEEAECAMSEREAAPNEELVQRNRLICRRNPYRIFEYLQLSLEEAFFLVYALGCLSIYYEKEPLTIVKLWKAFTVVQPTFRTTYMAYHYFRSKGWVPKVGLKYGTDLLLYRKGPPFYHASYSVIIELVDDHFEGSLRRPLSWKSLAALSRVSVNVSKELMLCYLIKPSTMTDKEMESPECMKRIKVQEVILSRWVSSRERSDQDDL
# Chain of UniProt O15213 (O15213 whole entry, looked up): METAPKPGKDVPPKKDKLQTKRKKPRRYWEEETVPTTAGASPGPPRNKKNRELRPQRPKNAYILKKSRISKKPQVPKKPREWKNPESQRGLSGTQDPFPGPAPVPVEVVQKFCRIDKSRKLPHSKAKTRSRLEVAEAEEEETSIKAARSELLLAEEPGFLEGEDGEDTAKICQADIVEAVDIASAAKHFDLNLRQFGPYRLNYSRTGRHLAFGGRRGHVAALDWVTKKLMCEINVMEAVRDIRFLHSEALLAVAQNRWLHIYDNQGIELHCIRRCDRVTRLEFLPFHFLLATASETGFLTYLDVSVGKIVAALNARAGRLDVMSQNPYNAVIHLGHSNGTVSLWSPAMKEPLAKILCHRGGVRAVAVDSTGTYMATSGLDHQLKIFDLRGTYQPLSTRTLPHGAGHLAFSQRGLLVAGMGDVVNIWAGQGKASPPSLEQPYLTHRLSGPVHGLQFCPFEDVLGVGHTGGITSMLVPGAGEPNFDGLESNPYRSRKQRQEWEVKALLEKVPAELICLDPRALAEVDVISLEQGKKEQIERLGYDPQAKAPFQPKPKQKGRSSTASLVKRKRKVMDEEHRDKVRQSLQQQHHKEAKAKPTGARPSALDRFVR
# Chain of UniProt O43617 (O43617 whole entry, looked up): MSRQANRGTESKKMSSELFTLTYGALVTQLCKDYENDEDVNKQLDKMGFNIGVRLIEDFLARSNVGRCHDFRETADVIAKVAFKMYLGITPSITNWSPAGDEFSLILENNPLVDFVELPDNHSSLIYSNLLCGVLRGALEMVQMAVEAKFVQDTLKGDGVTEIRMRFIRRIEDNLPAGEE
Target,log2 fold change [1],log2 fold change (crizotinib),log2 fold change [2],log2 fold change [3],log2 fold change (duvelisib),log2 fold change (gandotinib),log2 fold change (tozasertib),log2 fold change [4],log2 fold change (doramapimod),log2 fold change (ispinesib)
TXNRD1 (UniProt Q16881),0.075,-0.043,0.079,-0.053,0.047,-0.045,-0.036,-0.007,-0.028,-0.009
WNK1 isoform 7 (UniProt Q9H4A3),0.022,-0.061,-0.027,0.03,-0.016,-0.032,0.001,-0.018,0.001,-0.044
UFL1 (UniProt O94874),0.05,-0.053,-0.043,0.067,0.005,-0.069,-0.016,0.106,-0.02,-0.025
TPM2 (UniProt P07951),-0.016,-0.012,-0.167,-0.29,-0.131,-0.046,0,-0.117,0.059,0.122
VWA8 (UniProt A3KMH1),0.01,-0.058,0.093,0.025,0.066,-0.038,-0.038,0.094,-0.041,-0.221
UTP4 (UniProt Q969X6),-0.013,0.019,0.055,0.004,0.022,0.004,0.006,-0.056,0.012,0.066
VTI1B (UniProt Q9UEU0),0.022,-0.089,0.025,0.032,-0.045,0.039,0.005,-0.077,0.084,-0.41 (active)
USP25 isoform 3 (UniProt Q9UHP3),0.042,-0.003,-0.017,-0.062,0.05,-0.024,0.036,0.021,0.007,-0.025
TXNIP (UniProt Q9H3M7),0.05,-0.36,-0.103,-0.188,0.03,-0.068,-0.06,0.01,0.113,-0.087
TRAPPC3 (UniProt O43617),-0.003,0.002,0.074,-0.006,0.06,-0.048,0.028,0.017,-0.008,-0.023
VPS33A (UniProt Q96AX1),-0.031,-0.218,0.014,0.043,0.029,-0.091,0.036,0.049,-0.017,-0.154
WEE1 (UniProt P30291),-0.3,-0.025,-1.07 (active),0.094,0.026,0.247,-0.5,-0.049,0.026,0.046
VPS28 (UniProt Q9UK41),0.01,0.051,0.063,-0.091,0.044,-0.055,0,0.096,0.035,-0.041
UBLCP1 (UniProt Q8WVY7),0.063,0.068,-0.007,-0.034,0.03,-0.06,0.045,0.062,-0.061,0.126
VPS51 (UniProt Q9UID3),-0.009,-0.096,-0.003,0.05,0.006,-0.04,0.033,0.079,0.008,-0.115
UBE2J1 (UniProt Q9Y385),0.06,-0.172,0.026,-0.043,0.179,-0.151,0.026,-0.01,-0.26,-0.016
USP15 (UniProt Q9Y4E8),0.04,-0.041,0.05,-0.009,0.01,-0.043,0.056,0.063,-0.045,-0.036
TSG101 (UniProt Q99816),0.035,-0.094,0.082,-0.054,0.019,-0.024,0.032,0.018,0.009,-0.037
VPS8 (UniProt Q8N3P4),0.024,-0.12,0.016,0.127,0.038,-0.097,0.065,0.083,0,-0.154
TSEN2 (UniProt Q8NCE0),-0.198,0.052,0.014,0,0.049,-0.127,-0.048,0.056,-0.057,-0.074
TRMT10C (UniProt Q7L0Y3),0.045,0.03,0.109,-0.013,0.024,-0.072,0,0.069,-0.008,0.017
WDR46 (UniProt O15213),-0.05,0.008,-0.731,0.445,-0.199,0.27,0.068,0.032,0.142,-0.081
UBAP2L isoform 5 (UniProt Q14157),-0.028,0.051,-0.07,-0.007,0.035,0.007,-0.013,0.016,-0.038,0.026
TOM1 isoform 2 (UniProt O60784),0.146,-0.002,0.035,-0.096,0.043,0.101,0.013,0.023,-0.078,-0.043
WASHC2A (UniProt Q641Q2),0.025,-0.28 (active),-0.033,0.137,-0.061,0.012,0.062,-0.047,0.062,-0.229
TNFRSF10A (UniProt O00220),-0.008,0.037,0.047,-0.073,0,0.019,-0.024,-0.019,-0.023,-0.075
VPS53 isoform 4 (UniProt Q5VIR6),0.087,-0.095,-0.004,0.006,-0.033,0,0.061,0.059,0.036,-0.113
"WDR46, A0A0G2JJL1",-0.119,0.086,-0.581,,-0.157,,0.198,-0.125,0.236,
"VARS2, A0A0G2JL52",0.004,0,0.06,0.018,0.012,-0.061,-0.034,0.025,0.048,-0.244 (active)
UCHL5 isoform 3 (UniProt Q9Y5K5),0.039,-0.458,0.058,-0.05,,,0.219,,-0.067,0.02

# — the supplement of paper PMC10849652
